Results taken from PubChem BioAssay (NCI).
About 79,000 compounds went through this panel and 15% of them were active in at least one assay; those are over-represented in the sample as a whole. A number with no mark means an inactive call. The source made the active and inactive calls. Rule as the data show it: active = growth inhibition above about 70%; inactive = the rest.

Assays:
[1] = NCI Yeast Anticancer Drug Screen. Data for the rad50 strain (AID 155);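 also: 0% = growth of vehicle-only cultures of the same strain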; settings: S. cerevisiae rad50 strain growth inhibition; at 50.0 µM; hits give high values
Method in brief: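 Readout: growth inhibition relative to vehicle-treated cultures. Compound exposure was carried out in a genetically defined yeast strain deficient in DNA damage repair.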

[2] = NCI Yeast Anticancer Drug Screen. Data for the mec2-1 strain (AID 157); settings: S. cerevisiae mec2-1 strain, at 50.0 µM, hits give high values
Method in brief: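 Growth inhibition is read against vehicle-treated controls after compound exposure of the mec2-1 yeast strain, which is defective in DNA damage repair or cell cycle control.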

[3] = NCI Yeast Anticancer Drug Screen. Data for the sgs1 mgt1 strain (AID 161);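 also: 0% = growth of cultures given vehicle only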; settings: S. cerevisiae sgs1 mgt1 strain, at 50.0 µM, hits give high values
Method in brief: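 Compounds are added to genetically altered yeast, and growth is compared with cultures given vehicle alone to give percent inhibition.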

[4] = NCI Yeast Anticancer Drug Screen. Data for the cln2 rad14 strain (AID 165);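 also: 0% = growth equal to vehicle treated cultures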; settings: S. cerevisiae cln2 rad14 strain, at 50.0 µM, hits give high values
Method in brief: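 Growth inhibition, relative to vehicle-treated controls, is the read-out. The test organism is a yeast strain with defined genetic alterations, cln2 rad14.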

[5] = NCI Yeast Anticancer Drug Screen. Data for the bub3 strain (AID 167); settings: S. cerevisiae bub3 mutant strain, at 50.0 µM, hits give high values
Method in brief: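 Readout: yeast growth inhibition, expressed relative to vehicle-only wells. The test organism is a mutant strain from a panel with lesions in DNA repair or checkpoint genes.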

[6] = NCI Yeast Anticancer Drug Screen. Data for the mlh1 rad18 strain (AID 175); settings: S. cerevisiae mlh1 rad18 strain growth inhibition; at 50.0 µM; hits give high values
Method in brief: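 Cells of a genetically altered yeast strain, deficient in DNA damage repair, were treated with compound. Their growth was then compared with that of vehicle-treated cultures to give inhibition.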

SMILES | growth inhibition [1] | growth inhibition [2] | growth inhibition [3] | growth inhibition [4] | growth inhibition [5] | growth inhibition [6]
Cc1c(C(=O)Nc2ccc(Cl)cc2)nc(N)nc1-c1cccc(Cl)c1 | -18.9% | -8.85% | 2.3% | 1.1% | -3.6% | -8.7%
C#CCNC(=O)NCCCC(NC(C)=O)C(=O)NCc1ccccc1 (stereo unspecified) | 41% | -12.2% | -4.65% | 32.1% | -5.75% | -8.15%
CCS(=O)(=O)/C=C/c1cccnc1 | 0.45% | -4.8% | -11.4% | -51.5% | 3.05% | 9.5%
c1ccc(Cc2nnc3n2CCC(c2ccccc2)S3)cc1 (stereo unspecified) | -9.8% | 1.3% | -10.9% | 2.4% | 5.05% | -0.25%
O=C1NC(=O)C(Cc2ccco2)N1 (stereo unspecified) | 10.8% | 6.7% | -7.85% | -20.6% | -35.5% | -5.2%
Cc1ccc(N=C2c3cc([N+](=O)[O-])ccc3-c3ccc([N+](=O)[O-])cc32)cc1 | 15.1% | -10.1% | 0.35% | -18.1% | -4% | -2.25%
Cc1cccc2c(N)c3cccc(C(=O)NCC[N+](C)(C)[O-])c3nc12 | 8.7% | -13.3% | 11.1% | 31% | 18.4% | 20.6%
COC(=O)N/C(C)=N/OCc1ccccc1 | 1.2% | 0.6% | 4.3% | 8.8% | 15% | -11.7%
ClCCCCCOCCCCCCl | 8.15% | 1.25% | -1.5% | -11.7% | -4.75% | -1.05%
Cc1ccc(OC/C=N\N=C(N)N)cc1C | -7.9% | 16.4% | 41.3% | -6% | 8.3% | 17.1%
NC(N)=N/N=C/c1c(-c2ccc(Cl)cc2)nc2n1CCS2 | -36.6% | -51.6% | -18% | -10.9% | -5.05% | -25.2%
Nc1ncc2c(n1)-c1ccccc1OC2NC1CC1 (stereo unspecified) | 2.5% | 12.1% | -29.2% | -5.55% | -36.2% | -4.65%
N#Cc1cccc(C2SCc3nc4ccccc4n32)c1 (stereo unspecified) | -1.1% | -8.9% | 25.9% | 23.1% | 4.8% | 18.1%
O=S(=O)(Nc1cccc(C(F)(F)F)c1)c1ccc(F)cc1 | 6.95% | 9.5% | 11% | 12.9% | -3.5% | 42.9%
CCC(=O)Nc1cc(Cl)c(Cl)cc1C | -8.7% | -12.4% | -13.5% | -85.8% | -27.2% | -12%
CC(=O)O[C@@H]1[C@H]2[C@@H](OC(=O)c3ccccc3)[C@@H](C)C[C@]2(O)[C@H](OC(C)=O)[C@@]2(C)[C@@H]3C[C@@](C)(OC(C)=O)C[C@@H](OC(C)=O)[C@@]3(OC(C)=O)C[C@@]12C | -7.55% | -7.05% | -3.8% | -32.8% | -6.35% | -50.5%
CCOC(=O)c1c(/C=N\Nc2ccccc2)nc2ccccc2c1-c1ccccc1 | 11.7% | 0.6% | -2.9% | -6.5% | -30.8% | -7.4%
NC(CCc1ccc2c(c1)OCO2)C(=O)O (stereo unspecified) | 5.35% | -11.8% | -3.55% | -47% | -5.8% | 22.9%
C[CH2][Sn]([CH2]C)([O]P(=O)(C[Si](C)(C)C)c1ccccc1)[O]P(=O)(C[Si](C)(C)C)c1ccccc1 (stereo unspecified) | 0% | 8.7% | 4.2% | 24% | 53.2% | 17.2%
O=C(c1ccccc1)C(c1ccccc1)n1nc2c(c1-c1ccccc1)CCCC2 (stereo unspecified) | 84.4% (active) | 87.2% (active) | 83.9% (active) | 88.4% (active) | 86.4% (active) | 91.4% (active)
CCc1c([N+](=O)[O-])cc(C(C)(C)C)c(OC)c1[N+](=O)[O-] | -9.05% | -9.75% | 0.6% | -17.6% | 20.2% | -31.6%

SMILES | growth inhibition [1] | growth inhibition [2] | growth inhibition [3] | growth inhibition [4] | growth inhibition [5] | growth inhibition [6]
N#CCCBr | 23.9% | 0.15% | 7.45% | -22.6% | 15.7% | 31.1%
CN(C)C(=NN)N(C)C | 0.5% | -2.3% | 1.55% | -34% | 3.6% | -3.9%
O=C(O)c1c[nH]c2cc(OCc3ccc(Br)cc3)ccc2c1=O | 13.8% | 0.65% | -1.85% | 6.9% | 2.5% | 9.45%
Cc1cc2ccccc2nc1-c1ccncc1 | 3.45% | -3.15% | -7.35% | -44.6% | -6.75% | 1.2%
CCOc1ccc(NC(=O)/C(Cc2nc3ccccc3[nH]c2=O)=N\O)cc1 | 21.9% | -5.1% | -15.9% | 15.8% | 4.1% | -4.7%
O=C1c2ccccc2C2(c3ccccc3)C=NNC12c1ccccc1 (stereo unspecified) | 21.5% | 6.9% | 18.2% | 4.4% | 55.5% | 25.1%
CC(=O)OCCOC(=O)Nc1ccccc1 | 0.05% | -14.5% | -13.9% | -22.2% | -2.55% | -4.85%
Cc1cc(Cl)ccc1NC(=O)CCCC(=O)C1CCC/C1=N\NC(=O)CC#N (stereo unspecified) | -33.2% | 9.7% | -7.25% | 8.95% | 5.7% | -12.3%
O=C1OC(=O)C2C1C1(Cl)CC2(Cl)C(Cl)=C1Cl (stereo unspecified) | -3.05% | -31.8% | 2% | -30.8% | -23.1% | -18.6%
Oc1c(Br)cc(Br)cc1/C=N/N=C/c1cc(Br)cc(Br)c1O | -6.7% | -20% | -15.9% | 0.2% | -8.5% | 7.5%
Cc1ccc2nnc(NS(=O)(=O)c3cc(C)c(Cl)cc3S)n2n1 | -30.3% | -7.75% | -24.9% | -16.9% | -0.9% | -25.4%
CCOC(=O)C(=O)Nc1c(N(CC)CC)n2ccccc2nc1=O | 5.75% | -22.5% | -4.15% | 6.2% | 2.6% | 13.8%
NC(=O)C(=Cn1c(=S)[nH]c2ccccc21)C(N)=O | -51.9% | -23.2% | -19.1% | -0.5% | -1.8% | -28.2%
Cc1ccc(S(=O)(=O)N2CCCSCCSCCCN(S(=O)(=O)c3ccc(C)cc3)CC2)cc1 | 8.85% | -10.8% | 4% | -45% | -10.1% | 2.05%
Cc1c([N+](=O)[O-])cc2c(c1[N+](=O)[O-])C(C)(C)C(C)CC2(C)C (stereo unspecified) | 1.2% | -15.8% | 6.45% | -15% | 45.7% | -10.9%
O=C(O)/C=C/SCc1ccccc1 | 10.2% | -13.2% | 0.8% | -4.3% | 1.4% | -3.05%
NC(=O)c1ccc(Cl)cc1 | 33% | 14.2% | 15.5% | 14.4% | -0.6% | 2%
COc1ccc(C(CCOS(=O)(=O)c2ccc(Br)cc2)(c2ccc(OC)cc2)c2ccc(OC)cc2)cc1 | 0.9% | 12.8% | -13.1% | -23.6% | 0% | 15.6%
O=C(O)CC(=O)Nc1cc([N+](=O)[O-])ccc1OCc1ccccc1 | -2.95% | 3.6% | -1.1% | -14.7% | 5.7% | 0.85%
CN=C(NN)NS(=O)(=O)c1cc(C)c(Cl)cc1S | -12.6% | -22.8% | -11.7% | -10.9% | 3.4% | 7.05%
